Screens deposited in PubChem by National Center for Advancing Translational Sciences (NCATS).
A selection: hits, their analogues and other compounds. The true share with any hit is near 9.3%.
NPC1 prom act = qHTS Assay for NPC1 Promoter Activators; Huh7 NPC1 promoter luciferase reporter, 24 h; Potency, µM (series often up to 9.22 µM), for the others: at the top dose activation, actives largely listed as activators; hit rate 2.4% among 320,000; AID 485313, 2010; also: % of control where 0% means no effect; nearly all actives have a fitted effect of over 60% in size
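In 1536-well qHTS, Huh7 cells harboring an NPC1 promoter–luciferase construct received compound for 24 h; activation was quantified by luminescence following luciferase reagent addition.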
ELG1 repair inh = qHTS screen for small molecules that inhibit ELG1-dependent DNA repair in human embryonic kidney (HEK293T) cells expressing luciferase-tagged ELG1 | HEK293T ELG1-luciferase reporter, luminescence, 16 h; DNA damage induced by 5-fluorouridine | Potency, µM (doses to about 46.1 µM), inactives show top-dose activity change, negative = inhibition, hits mostly inhibitors | hit rate 2.3% among 330,000 | AID 504467, 2011; also: % is scaled to controls: 0 for no effect and ±100 for the full control effect; nearly all actives have a fitted effect of over 55% in size
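In this reporter screen, reduction of luminescence relative to DMSO vehicle indicated activity. Compounds and 5-fluorouridine were added together to 2,000 cells per well, incubated for 16 hr at 37 °C, then developed with ONE-Glo.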
FLuc modulator = qHTS profiling assay for firefly luciferase inhibitor/activator using purifed enzyme and Km concentrations of substrates (counterscreen for miR-21 project); purified FLuc, Km substrates, luminescence inhibition; Potency, µM (highest dose often 57.5 µM), inactives show at the top dose activity change, negative = inhibition, usual class: inhibitors; hit rate 6.9% among 360,000; AID 588342, 2011;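 also: plate controls were vehicle for no effect and reference inhibitor for full effect; nearly all actives have a fitted effect of over 55% in size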
Target sequence (P08659 whole entry, looked up): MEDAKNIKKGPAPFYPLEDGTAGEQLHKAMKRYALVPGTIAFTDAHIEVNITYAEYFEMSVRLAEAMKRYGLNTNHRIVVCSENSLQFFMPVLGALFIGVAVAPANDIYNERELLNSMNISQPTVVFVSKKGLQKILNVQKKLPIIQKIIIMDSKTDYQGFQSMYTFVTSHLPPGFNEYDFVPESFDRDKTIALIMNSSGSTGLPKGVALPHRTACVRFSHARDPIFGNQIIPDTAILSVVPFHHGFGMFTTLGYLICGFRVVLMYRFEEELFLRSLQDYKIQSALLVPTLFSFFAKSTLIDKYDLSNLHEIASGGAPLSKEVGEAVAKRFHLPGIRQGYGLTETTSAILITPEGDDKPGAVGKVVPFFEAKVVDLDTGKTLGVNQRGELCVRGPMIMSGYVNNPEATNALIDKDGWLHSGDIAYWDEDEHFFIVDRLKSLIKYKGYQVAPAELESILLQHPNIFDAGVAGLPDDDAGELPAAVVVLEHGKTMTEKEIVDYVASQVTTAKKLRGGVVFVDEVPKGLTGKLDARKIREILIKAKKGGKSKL
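Purified P. pyralis luciferase, 10 nM final, with Km-level 10 uM D-luciferin and 10 uM ATP in 50 mM Tris acetate pH 7.5, 10 mM Mg acetate, 0.01% Tween-20, 0.05% BSA; 6-point qHTS titration about 60 µM downward; luminescence read.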
SMN2 splice enh = qHTS Assay for Enhancers of SMN2 Splice Variant Expression | HEK293 SMN2-luciferase splicing reporter, luminescence, 30-36 h | AID 1458, 2008 | hit rate 2.8% among 210,000 | Potency, µM (series often up to 46.1 µM), for the others: at the highest dose activity change, positive = activation, actives largely listed as activators; also: % of control where 0% means no effect; nearly all actives have a fitted effect of over 55% in size
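HEK293 cells carry an SMN2 minigene-luciferase reporter in which exon 7 inclusion puts luciferase in frame. Cells were seeded at 2000 cells/well, attached for 10-12 hours, then exposed to compounds for 30-36 hours at 37C before ONE-Glo luminescence.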
ELG1 genotoxic = qHTS screen for small molecules that induce genotoxicity in human embryonic kidney (HEK293T) cells expressing luciferase-tagged ELG1. HEK293T ELG1-luciferase reporter, luminescence, 16 h. Potency, µM (top dose mostly 46 µM), for inactives: at the top dose activity change, positive = activation, hits mostly activators. hit rate 1.3% among 330,000; also: % of control where 0% means no effect; nearly all actives have a fitted effect of over 60% in size
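Quantitative HTS format in 1536-well plates. HEK293T ELG1-luciferase reporter cells receive test compound and are incubated 16 hr at 37 °C, 5% CO2; ONE-Glo added, 30 min room temperature, then luminescence read.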
Rab9 prom act = qHTS Assay for Rab9 Promoter Activators. AID 485297, 2010. Potency, µM (highest dose often 9.22 µM), for inactives: at the top dose activation, negative = inhibition, most hits filed as activators. Huh7 Rab9 promoter-luciferase reporter, luminescence, 24 h. hit rate 2.8% among 320,000; also: % of control where 0% means no effect; nearly all actives have a fitted effect of over 60% in size
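Cell-based reporter: Huh7 stable for Rab9 promoter-driven luciferase, plated in reduced-serum medium with 10% FBS at 1500 cells/well, compound-treated 24 h at 37 °C, luminescence read after 10 min reagent.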
Starred values were filed as active, the others as inactive; ? = inconclusive; / = no result shown; [ ] = another dose, or the depositor's remark. Calls follow the shape of the dose curve; as a rule, active = well fitted curve in the direction sought with a large enough effect; inconclusive = small, poorly fitted or top-dose-only effect, or another doubt; inactive = no such curve, though single readings can be large; an effect the other way counts as inactive or inconclusive. Potency is read from the fitted curve at half-maximal effect.

SMILES	NPC1 prom act	ELG1 repair inh	FLuc modulator	SMN2 splice enh	ELG1 genotoxic	Rab9 prom act
COc1cc2c(cc1OC)C(c1ccc(N)cc1)=NNC(=O)C2	/	/	/	21%	/	/
CCOC(=O)c1sc2nc(C)nc(NCc3ccc(F)cc3)c2c1C	-1%	7.3µM*	-9%	/	-15%	0%
O=C(Nc1ccc(F)cc1F)c1cc2ccccc2oc1=O	2µM*	?	0.76µM*	/	4.6µM*	1.8µM*
CCOC(=O)N1CCN(C(=O)CN(c2cccc(Cl)c2C)S(=O)(=O)c2ccc(C)cc2)CC1	/	/	-10%	-22%	/	/
COc1ccc(N(CCCN2C(=O)c3cccc4cccc(c34)C2=O)C(=O)c2cccc(OC)c2)cc1	-1%	18µM*	-2%	-21%	-4%	-9%
CC(C)Nc1oc(-c2cccc3ccccc23)nc1C#N	0%	?	12µM*	10%	?	?
C=C1C(=O)[C@@]23[C@H](O)C[C@@H]4C(C)(C)CC[C@H](O)[C@@]4(C)[C@@H]2CC[C@@H]1[C@H]3O	-19%	6.5µM*	3%	-85%	-11%	-43%
CC(C)CC(=O)O/N=C1\C(=O)N(Cc2ccc(Cl)cc2)c2ccc([N+](=O)[O-])cc21	-32%	-23%	-2%	-32%	-3%	-42%
CC(C)=CCN1CCN(Cc2cnc(N3CCCC3)s2)CC1CCO (configuration not stated)	-1%	1%	-1%	/	-2%	8%
O=C1CCCC=C1[C@@H](O)CCOC(c1ccccc1)(c1ccccc1)c1ccccc1	/	/	/	9%	/	/
COC(=O)c1ccccc1NC(=O)c1oc2ccc3c(c2c1C)C(=O)CC(C)(C)O3	/	/	5.4µM*	/	/	/
Nc1nc2ccc(C(=O)Nc3ccccc3)cc2s1	3.5µM*	?	19µM*	/	?	3.2µM*
CCC(CC)NC(=O)COc1ccc(OC)cc1C=O	-7%	-13%	3%	25%	0%	-34%
NC(=O)Cn1cc(C(=O)COc2ccccc2)c2ccccc21	0%	4%	?	1%	-1%	-3%
O=C1NN(c2ccccc2)C(=O)/C1=C\c1ccc(-c2cc([N+](=O)[O-])ccc2O)o1	-3%	6%	15µM*	/	1%	-4%
N/C(=N\OC(=O)c1ccccc1Cl)c1cccnc1	3.5µM*	?	4.3µM*	16µM*	?	?
Oc1ccc(-c2nnc(-c3ccc(O)cc3)nn2)cc1	3.2µM*	?	2.7µM*	14µM*	18%	4µM*
CC(C)OCCCn1c(=O)c2ccccc2n2c(-c3ccccc3)nnc12	/	/	4%	/	/	/
COC(=O)CNc1c(-c2ccccn2)nc2ccc(Br)cn12	1.6µM*	?	3.4µM*	5µM*	1.3µM*	0.89µM*
O=C(CCNC(=O)N1CC(=O)Nc2ccccc21)Nc1ccc(Br)cc1F	0%	0%	0%	/	0%	-4%
CCn1c(C)csc1=NC(=O)c1ccccc1	17%	?	19µM*	-10%	7%	?
COc1ccccc1C(=O)NNC(=O)c1ccc(F)cc1	26%	?	?	11µM*	?	?
CCN1CCN(/C=N/c2nc3c(s2)CCCC3)CC1	?	?	1.3µM*	-4%	0.92µM*	?
Cc1nn(Cc2ccc(C(=O)NN)o2)c(C)c1Cl	3%	?	3%	/	-1%	2%
O=C(Cn1nnc(-c2ccccc2)n1)N/N=C/c1cc([N+](=O)[O-])ccc1O	-1%	-27%	-10%	/	9%	10%
SMILES	NPC1 prom act	ELG1 repair inh	FLuc modulator	SMN2 splice enh	ELG1 genotoxic	Rab9 prom act
COc1cc2ccccc2cc1C(=O)NC1CCCCC1	27%	?	12µM*	/	13%	?
COc1cccc(CNn2c(-c3cccc(C)c3)nc3ccccc3c2=O)c1	0%	21µM*	1%	-20%	-21%	-4%
COc1cccc(Nc2nnc(Cc3cccnc3)c3ccccc23)c1	-2%	-10%	-4%	/	2%	-1%
O=C(NCc1ccccc1)c1nn(-c2ccccc2)nc1CO	/	/	5%	-36%	/	/
COc1ccc(S(=O)(=O)N(CCc2ccccc2)CC(=O)N/N=C/c2ccc3c(c2)OCO3)cc1	0%	16µM*	1%	-9%	-2%	-3%
CCOc1ccc(-c2[nH]ncc2-c2ccccc2)c(O)c1	-4%	15%	1%	/	0%	2%
CCCCn1c(N)c(N(CC(C)C)C(=O)c2cccc(OCc3ccccc3)c2)c(=O)[nH]c1=O	-2%	9%	1%	/	-2%	-2%
COc1ccc(NC2=Nc3cccc4cccc2c34)cc1	-2%	?	13µM*	-11%[1.84 µM]	11%	-2%
O=[N+]([O-])c1ccc(O)c(/C=N/n2c(CO)nc3ccccc32)c1	1%	26µM*	-9%	/	-5%	-5%
CC(=O)c1ccc(NC(=O)CC2Nc3cccc4cccc(c34)NC2=O)cc1 (configuration not stated)	-4%	21µM*	-20%	-2%	-10%	-2%
C/C(=N\NS(=O)(=O)c1ccc(C)c([N+](=O)[O-])c1)c1ccc2c(c1)OCO2	2%	17%	11µM*	/	0%	-10%
O=C(Nc1nc2ccccc2[nH]1)c1cc(F)cc(F)c1	1.8µM*	?	2.7µM*	/	?	0.63µM*
C=CCNC(=O)C1CC(=O)N(c2ccc(OCC(=O)Nc3ccccc3)cc2)C1 (configuration not stated)	2.8µM*	?	12µM*	13µM*	?	3.5µM*
COc1cc(C(=O)N/N=C/c2cn(Cc3cccc(F)c3)c3ccccc23)ccc1O	-3%	-17%	?	/	0%	1%
Cc1cc(NC(=O)c2ccccc2F)n(-c2nc3ccccc3[nH]2)n1	7%	16µM*	-20%	9%	-9%	-5%
O=[N+]([O-])c1ccc2nc(-c3ccc(Cl)cc3)[nH]c2c1	2µM*	?	3µM*	3.2µM*	-1%	1.6µM*
CN1C(=O)C(C)(C)c2cc(S(=O)(=O)N3CCN(c4cccc(Cl)c4)CC3)ccc21	1%	3%	0%	/	6%	-1%
COc1ccccc1C(=O)NCC(=O)N/N=C/c1cc(Br)ccc1OCc1ccccc1	1%	7.3µM*	8%	4%	-15%	-4%
